# Screening data as filed in PubChem.
# CHO-K1 Ca antag: counter-screen for M1 antagonists: effect in parental CHO-K1 cells | ATP-induced calcium, Fluo-8 fluorescence | inhibition, % at 3 µM | 360,000 compounds, 0.6% hits;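 active = inhibition above a per-plate cutoff, the plate's mean sample inhibition plus 3 SD, cut at about 24% in these data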;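 note: 0% = DMSO plus EC80 ATP and 100% = DMSO alone without ATP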
# M1 PAM: human CHRM1 positive allosteric modulation; 360,000 compounds, 0.088% hits; P11229; CHO-K1 hM1, Fluo-8 calcium fluorescence, ACh EC20; 0% = ACh EC20, 100% = maximal ACh; activation, % at 3 µM; in the data active = activation above about 19%, passing the limit was not always enough
# Target sequence (P11229 whole entry, looked up): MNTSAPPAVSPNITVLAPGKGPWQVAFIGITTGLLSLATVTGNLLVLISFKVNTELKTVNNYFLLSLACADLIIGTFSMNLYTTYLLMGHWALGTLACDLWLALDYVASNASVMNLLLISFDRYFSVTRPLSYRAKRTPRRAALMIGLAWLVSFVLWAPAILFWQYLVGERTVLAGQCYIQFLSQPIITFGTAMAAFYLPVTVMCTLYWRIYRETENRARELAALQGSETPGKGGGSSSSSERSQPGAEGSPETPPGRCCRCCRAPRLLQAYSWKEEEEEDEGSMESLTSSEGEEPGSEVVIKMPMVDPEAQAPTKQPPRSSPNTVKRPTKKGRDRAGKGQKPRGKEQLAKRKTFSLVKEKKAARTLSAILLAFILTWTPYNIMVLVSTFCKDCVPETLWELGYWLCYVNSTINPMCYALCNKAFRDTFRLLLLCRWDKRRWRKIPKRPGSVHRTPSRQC
# CHRM1 agonist: agonists of human M1 muscarinic receptor. AID 588814. activation, % at 3 µM. 360,000 compounds, 0.33% hits. CHO-K1 hM1, Fluo-8 calcium fluorescence, agonist mode; 0% DMSO, 100% acetylcholine EC100. P11229;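 active = activation above the run's mean compound activation plus 3 SD, cut at about 16% in these data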;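 note: peak over basal fluorescence ratio within a 140 s kinetic read after compound addition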
# M1 PAM parental: M1 PAM counterscreen hit in parental CHO-K1 cells; ATP EC20, Fluo-8 calcium fluorescence; 0% at ATP EC20, 100% at ATP max; activation, % at 3 µM; 360,000 compounds, 0.02% hits; AID 602247;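 active = activation above the run cutoff, the mean activation of all test compounds plus 3 SD, cut at about 40% in these data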;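 note: peak over basal fluorescence ratio in a 140 s read after ATP addition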
# CHO-K1 Ca ag: nonselective activator or artifact in parental CHO-K1 cells | 360,000 compounds, 0.48% hits | activation, % at 3 µM | Fluo-8 calcium fluorescence; scaled to maximal ATP response, vehicle zero | AID 602248; in the data active = activation above about 15%;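 note: untransfected CHO-K1 host cells lacking M1 receptor as counterscreen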
# CHRM1 antagonist: blocks human M1 muscarinic receptor; P11229; CHO-K1 hM1, Fluo-8 calcium fluorescence, ACh EC80 antagonist; inhibition, % at 3 µM; 360,000 compounds, 1.3% hits;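 active = percent inhibition above its own plate's cutoff, namely the mean of that plate's compound wells plus 3 SD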;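 note: peak over basal fluorescence ratio during 140 s after agonist addition; 0% = ACh EC80 plus DMSO and 100% = DMSO alone without agonist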
# * = called active by the depositor; ! = not confirmed by another sample. Compounds with a hit are over-represented: about 2.3% of the library has one in this group of screens.
SMILES,CHO-K1 Ca antag,M1 PAM,CHRM1 agonist,M1 PAM parental,CHO-K1 Ca ag,CHRM1 antagonist
CC(NC(=O)Nc1ccc(Cl)c(Cl)c1)C(c1ccccc1)N1CCOCC1 (centres undefined),14,3,30*,10,38*,10
CSCCC(NC(=O)c1ccco1)C(=O)NCc1ccc2c(c1)OCO2 (centres undefined),0,5,-4,9,1,-6
NNC(=O)c1ccc(CN2C(=O)c3cccc4cccc2c34)cc1,-5,15,34*,14,1,-12
CN(Cc1cccc2cnccc12)C(=O)CCc1nnc(CCc2ccccc2)o1,0,0,-8,16,17*,3
C=C(C)Cn1c2ccc(NC(=O)NCc3ccccc3)cc2c(=O)n1C,-2,0,-3,-5,0,-2
CC1CN(C(=O)COC(=O)/C=C/c2ccccc2)CC(C)O1 (centres undefined),4,-14,-1,-6,0,29*
COc1ccc(CCC(=O)NCCS(=O)(=O)N2CCN(c3ccc(OC)cc3)CC2)cc1,-6,-18,1,4,15*,19
COc1cccc(C(=O)N2CCN(c3ccc(N4CCOCC4)nn3)CC2)c1,-4,4,-4,7,1,-14
C(=C\c1ccccc1)/CN1CCN(C(c2ccnc3ccccc23)c2nnnn2C2CCCC2)CC1 (centres undefined),-3,-26,-6,-4,0,70*
CC(=O)c1ccc(OCC(=O)OCC(=O)N(CC(C)C)c2c(N)n(Cc3ccccc3)c(=O)[nH]c2=O)cc1,0,10,-2,-5,1,-13
O=S1(=O)CCC(NC(=S)Nc2ccccc2)C1 (centres undefined),-15,29*,2,22,1,-34
Cn1c(=O)n(C)c2cc(NC(=O)CSc3nc4ccccc4c(=O)[nH]3)ccc21,-22,10,-11,21,1,-10
Cc1ccc(S(=O)(=O)Nc2ccc(Nc3ccccc3)cc2)cc1,8,4,-1,-8,0,-6
COc1cccc(C(=O)C2CCCN(Cc3cccc(OCCO)c3)C2)c1 (centres undefined),-6,-4,-11,4,1,2
N/C(=N\OCc1ccc([N+](=O)[O-])cc1)c1ccncc1,30*,-6,-3,-10,-1,7
COc1ccccc1NC(=O)C(C)N(C)CC(=O)Nc1cccc2ccccc12 (centres undefined),-18,0,0,10,1,-7
COC(=O)c1cc(NC(=O)Nc2cccc(Cl)c2)ccc1Cl,24*,-17,4,-5,18*,32*
CS(=O)(=O)N1CCN(C(=O)c2cc(-c3ccncc3)nc3ccc(Cl)cc23)CC1,5,-14,3,3,5,31*
Cc1ccc(NC(=O)C2=CC(c3ccc(C)cc3)=NS(=O)(=O)N2C)cc1,16,-23,4,-8,12,36*
Cc1cccc(NC(=O)c2cccc(S(=O)(=O)N(C)c3ccccc3)c2)n1,-11,1,-4,16,2,-2
Oc1ccccc1N=N/C(=N/Nc1ccccc1O)c1ccccc1,-13,-1,-5,17,0,2
CCOC(=O)C(=O)N(C)c1c(CC)nc2c(OCc3ccccc3)cccn12,-3,11,-5,-1,0,-10
CCN(CC)c1ccc(CNc2nnnn2C)cc1,-11,-30,-10,6,0,60*
Cc1ccn2c(=O)c(NC(=O)c3cccs3)c(C)nc2c1,-6,29*,3,5,3,-27
CC1CCN(CC(=O)N2CCCc3c2c(=O)oc2ccc(OCc4ccccc4)cc32)CC1,-1,-23,-6,17,-1,49*
SMILES,CHO-K1 Ca antag,M1 PAM,CHRM1 agonist,M1 PAM parental,CHO-K1 Ca ag,CHRM1 antagonist
c1ccc2c3c([nH]c2c1)CCNC3,-6,-8,27*,20,1,-4
O=C1OC=NC1=Cc1ccccc1,-17,12,0,17,2,-16
CC1CCN(C(=O)CSc2nnc(-c3ccccc3F)o2)CC1,-10,6,-3,4,1,-9
Cc1ccc(O)c(NC(=O)c2ccc3c(c2)C(=O)N(Cc2ccco2)C3=O)c1,5,7,5,-5,3,-1
CC(C)Cn1c(N)c(C(=O)COC(=O)c2ccc(O)cc2)c(=O)n(C)c1=O,-6,7,-2,6,4,-4
CCCCn1c(N)c(N(CC)C(=O)C2=NN(c3ccccc3)C(=O)CC2)c(=O)[nH]c1=O,-7,3,-1,-7,0,-3
Nc1nc2c(ncn2[C@@H]2O[C@H](CNS(=O)(=O)c3cccnc3)[C@@H](O)[C@H]2O)c(=O)[nH]1,1,-5,-1,1,0,1
O=S(=O)(c1ccccc1)N1CCC(O)(CSc2ccc(F)cc2)CC1,16,-13,-4,-11,18*,10
C=C[C@H]1CN2CC[C@H]1C[C@@H]2[C@@H](O)c1ccnc2ccc(OC)cc12,25*!,0,-6,-5,4,-12
NC(=O)C(CCc1nc2ccccc2[nH]1)NS(=O)(=O)c1ccccc1 (centres undefined),-8,16,0,28,0,-26
COc1cccc(CN(C)C(=O)C(CCSC)NS(=O)(=O)c2ccc3c(c2)OCCO3)c1OC (centres undefined),-2,-11,0,5,8,30*
CCCCOc1ncnc2c1[nH]c1ccc(F)cc12,28*,-7,-3,-1,16*,29
COc1ccc(C(CC(=O)Nc2nccs2)n2cccc2)cc1 (centres undefined),8,9,2,-9,1,-6
COCCCNC(=O)c1sc2ncn(CC(=O)Nc3ccc(C)c(Cl)c3)c(=O)c2c1C,-19,2,-3,40*,5,-10
C=CCN(C(=O)CNC(=O)c1ccco1)C(C(=O)NC1CCCCC1)c1cccnc1 (centres undefined),2,11,-2,15,1,-14
CCOC(=O)c1c(NC(=O)CSc2n[nH]c(CNc3ccccc3)n2)sc(C)c1C,-4,18,1,22,-1,-12
CCOC(=O)C1CCCN(C(=O)c2cc(-c3ccco3)nc3ccccc23)C1 (centres undefined),-15,-5,25*,15,2,-12
O=[N+]([O-])c1ccc(COc2ccc(CNc3ccccc3)cc2)cc1,-3,-23,-10,14,10,26*
